This passage reports ΔTm results from ChEMBL document CHEMBL5724796, “Tm Shift (DSF) assay results for EUbOPEN Chemogenomics Library” (2024).

Broadly, the ΔTm is the shift of the melting midpoint relative to a reference.

Holding throughout (settings): Compound concentration 20.0 uM
In assay [1] the target is Tyrosine-protein kinase ABL1 (Homo sapiens) (UniProt P00519).
Assay [2] has as its target Bromodomain-containing protein 4 (Homo sapiens) (UniProt O60885).
Assay [3] has as its target Cyclin-dependent kinase 2 (Homo sapiens) (UniProt P24941).
The target of assay [4] is Casein kinase I isoform delta (Homo sapiens) (UniProt P48730).
Casein kinase I isoform delta (Homo sapiens), sequence (P48730 whole entry, looked up, canonical isoform): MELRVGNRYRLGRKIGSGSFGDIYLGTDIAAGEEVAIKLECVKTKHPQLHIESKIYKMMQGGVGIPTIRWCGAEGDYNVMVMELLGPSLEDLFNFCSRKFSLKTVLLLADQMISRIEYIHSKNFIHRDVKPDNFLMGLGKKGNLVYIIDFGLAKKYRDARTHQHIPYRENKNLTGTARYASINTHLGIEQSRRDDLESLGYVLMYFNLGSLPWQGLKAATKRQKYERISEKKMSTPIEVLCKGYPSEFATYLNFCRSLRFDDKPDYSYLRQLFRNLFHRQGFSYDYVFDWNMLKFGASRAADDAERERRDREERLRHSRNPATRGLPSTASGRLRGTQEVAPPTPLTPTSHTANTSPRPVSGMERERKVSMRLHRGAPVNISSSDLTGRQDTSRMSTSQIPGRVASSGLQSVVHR
Assay [5] deals with Glycogen synthase kinase-3 beta (Homo sapiens) (UniProt P49841).
Glycogen synthase kinase-3 beta (Homo sapiens), sequence (P49841 whole entry, looked up): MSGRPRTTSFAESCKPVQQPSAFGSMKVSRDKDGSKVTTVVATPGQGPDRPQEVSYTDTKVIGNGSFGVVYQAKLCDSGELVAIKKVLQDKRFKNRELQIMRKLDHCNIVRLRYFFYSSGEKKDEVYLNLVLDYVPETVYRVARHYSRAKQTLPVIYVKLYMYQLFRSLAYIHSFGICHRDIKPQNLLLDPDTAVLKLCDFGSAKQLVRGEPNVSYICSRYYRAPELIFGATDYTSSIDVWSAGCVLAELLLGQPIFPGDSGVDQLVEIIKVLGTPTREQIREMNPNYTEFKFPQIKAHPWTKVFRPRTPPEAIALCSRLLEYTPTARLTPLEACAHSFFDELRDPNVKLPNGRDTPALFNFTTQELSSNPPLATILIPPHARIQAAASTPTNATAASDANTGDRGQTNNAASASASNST
The target in assay [6] is Mitogen-activated protein kinase 1 (Homo sapiens) (UniProt P28482).
Mitogen-activated protein kinase 1 (Homo sapiens), sequence (P28482 whole entry): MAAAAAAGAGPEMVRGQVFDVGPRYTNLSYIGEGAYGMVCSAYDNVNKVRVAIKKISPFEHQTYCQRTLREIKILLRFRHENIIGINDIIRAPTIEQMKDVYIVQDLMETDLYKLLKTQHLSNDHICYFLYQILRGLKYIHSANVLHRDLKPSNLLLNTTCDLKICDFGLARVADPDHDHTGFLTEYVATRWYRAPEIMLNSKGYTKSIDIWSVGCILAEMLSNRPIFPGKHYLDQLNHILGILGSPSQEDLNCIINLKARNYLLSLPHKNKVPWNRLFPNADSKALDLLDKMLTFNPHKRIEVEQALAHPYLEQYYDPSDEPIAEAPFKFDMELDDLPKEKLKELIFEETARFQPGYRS
The target in assay [7] is T1, Aurora kinase A (Homo sapiens) (UniProt O14965).
T1 sequence (whole entry): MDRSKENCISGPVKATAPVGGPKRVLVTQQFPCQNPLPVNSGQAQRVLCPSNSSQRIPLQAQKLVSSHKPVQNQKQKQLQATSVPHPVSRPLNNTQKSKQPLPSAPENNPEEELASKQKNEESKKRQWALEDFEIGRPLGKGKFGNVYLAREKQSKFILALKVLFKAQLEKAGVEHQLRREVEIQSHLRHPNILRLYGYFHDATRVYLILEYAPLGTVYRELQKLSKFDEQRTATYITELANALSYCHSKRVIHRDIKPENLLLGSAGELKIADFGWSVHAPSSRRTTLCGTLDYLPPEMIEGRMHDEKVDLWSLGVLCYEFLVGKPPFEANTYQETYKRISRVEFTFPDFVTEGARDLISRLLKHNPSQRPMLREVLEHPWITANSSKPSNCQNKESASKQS

The target in assay [8] is T2, Transcription intermediary factor 1-alpha (Homo sapiens) (UniProt O15164).
T2 sequence (whole entry): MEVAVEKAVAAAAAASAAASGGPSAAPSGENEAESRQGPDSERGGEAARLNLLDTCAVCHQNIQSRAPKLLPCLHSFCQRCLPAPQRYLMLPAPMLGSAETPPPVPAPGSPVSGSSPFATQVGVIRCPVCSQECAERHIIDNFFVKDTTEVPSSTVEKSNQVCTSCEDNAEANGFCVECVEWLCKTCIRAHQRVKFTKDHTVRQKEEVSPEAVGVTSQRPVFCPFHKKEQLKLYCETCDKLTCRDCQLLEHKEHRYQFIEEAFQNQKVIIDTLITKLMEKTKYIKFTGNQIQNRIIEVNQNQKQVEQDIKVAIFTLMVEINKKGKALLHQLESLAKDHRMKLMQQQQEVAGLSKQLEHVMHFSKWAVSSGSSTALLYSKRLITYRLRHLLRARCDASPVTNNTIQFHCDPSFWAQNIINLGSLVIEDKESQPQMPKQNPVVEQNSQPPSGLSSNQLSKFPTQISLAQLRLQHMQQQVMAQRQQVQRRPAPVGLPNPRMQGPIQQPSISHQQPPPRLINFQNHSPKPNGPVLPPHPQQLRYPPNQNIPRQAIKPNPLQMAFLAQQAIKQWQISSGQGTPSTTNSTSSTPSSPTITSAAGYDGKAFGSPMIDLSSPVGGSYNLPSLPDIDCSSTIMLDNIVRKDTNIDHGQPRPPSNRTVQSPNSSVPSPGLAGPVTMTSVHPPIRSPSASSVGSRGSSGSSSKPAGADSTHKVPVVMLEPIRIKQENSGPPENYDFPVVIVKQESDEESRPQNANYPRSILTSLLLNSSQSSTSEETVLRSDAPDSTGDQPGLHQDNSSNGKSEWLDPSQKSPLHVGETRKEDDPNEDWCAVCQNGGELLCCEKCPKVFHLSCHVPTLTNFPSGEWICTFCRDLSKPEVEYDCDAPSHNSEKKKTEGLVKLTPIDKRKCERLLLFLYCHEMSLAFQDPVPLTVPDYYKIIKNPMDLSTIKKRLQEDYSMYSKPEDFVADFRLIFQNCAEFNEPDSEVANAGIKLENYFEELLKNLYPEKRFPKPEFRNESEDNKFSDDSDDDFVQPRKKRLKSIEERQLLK

Tyrosine-protein kinase ABL1 (Homo sapiens), sequence (P00519 whole entry): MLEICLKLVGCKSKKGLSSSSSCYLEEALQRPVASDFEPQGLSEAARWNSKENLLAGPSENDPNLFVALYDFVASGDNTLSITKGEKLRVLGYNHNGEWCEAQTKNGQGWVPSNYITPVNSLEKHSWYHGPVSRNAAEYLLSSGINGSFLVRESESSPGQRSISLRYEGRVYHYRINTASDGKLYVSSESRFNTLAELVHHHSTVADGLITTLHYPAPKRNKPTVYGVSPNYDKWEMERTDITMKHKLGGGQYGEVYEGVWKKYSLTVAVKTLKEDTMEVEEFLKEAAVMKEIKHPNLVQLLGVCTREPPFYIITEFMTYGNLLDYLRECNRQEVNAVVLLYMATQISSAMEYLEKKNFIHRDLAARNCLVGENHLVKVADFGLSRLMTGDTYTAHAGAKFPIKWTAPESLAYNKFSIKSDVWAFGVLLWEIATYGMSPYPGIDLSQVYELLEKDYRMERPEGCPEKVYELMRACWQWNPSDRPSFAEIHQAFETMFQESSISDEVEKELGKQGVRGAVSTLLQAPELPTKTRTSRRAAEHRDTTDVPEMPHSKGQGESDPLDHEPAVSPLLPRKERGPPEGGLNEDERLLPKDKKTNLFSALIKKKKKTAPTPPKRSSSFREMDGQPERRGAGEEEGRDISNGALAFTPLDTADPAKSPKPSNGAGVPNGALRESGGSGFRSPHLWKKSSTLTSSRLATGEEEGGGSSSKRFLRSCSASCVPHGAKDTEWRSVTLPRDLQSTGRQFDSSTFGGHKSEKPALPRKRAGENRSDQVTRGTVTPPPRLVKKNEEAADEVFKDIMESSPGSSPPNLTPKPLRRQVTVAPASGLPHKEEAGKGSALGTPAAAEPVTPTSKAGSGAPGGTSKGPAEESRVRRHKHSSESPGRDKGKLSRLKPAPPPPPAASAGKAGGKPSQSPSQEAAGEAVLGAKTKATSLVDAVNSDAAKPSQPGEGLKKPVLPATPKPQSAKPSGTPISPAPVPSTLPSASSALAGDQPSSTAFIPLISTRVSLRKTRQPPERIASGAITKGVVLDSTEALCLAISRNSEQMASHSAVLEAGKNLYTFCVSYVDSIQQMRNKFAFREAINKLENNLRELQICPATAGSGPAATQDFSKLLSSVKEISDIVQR

As to `COc1ccc(C(=O)C2CCN(CC(=O)N(Cc3nc4c(c(=O)[nH]3)COCC4)CC3CC3)CC2)cc1`, the ΔTm in assay [1] is 0.52 °C; in assay [2] it was -1.61 °C; in assay [3] it was 0.34 °C; in assay [4] it was -0.4 °C; in assay [5] it was -0.12 °C; in assay [6] it was 0.46 °C. The ΔTm in assay [7] was -1.35 °C; in assay [8], 0.91 °C.
In the case of `CN1C(=O)c2c(nn(Cc3ccc(-c4cccc(F)n4)cc3)c2Nc2ccccc2)N2C1=N[C@@H]1CCC[C@@H]12`, the ΔTm in assay [1] is 0.2 °C; in assay [2], 0.64 °C; in assay [3], -0.42 °C; in assay [4] it was -0.09 °C; in assay [5], 2.76 °C; in assay [6], 0.5 °C. In addition, the ΔTm in assay [7] is -0.82 °C; in assay [8] it was 0.46 °C.
With `CNCCCN1c2ccccc2CCc2ccccc21`, the ΔTm in assay [1] is 0.08 °C; in assay [2] it was -2.59 °C; in assay [3] it was -0.16 °C; in assay [4], -0.01 °C; in assay [5], -1.29 °C; in assay [6] it was 0.06 °C. Further, the ΔTm in assay [7] is -1.87 °C; in assay [8], 0.96 °C.
For `C[C@H](CN[C@@H](C(=O)Nc1ccc(-c2cnn(C)c2)cn1)c1ccccc1)c1ccc(C#N)cc1`, the ΔTm was -0.21 °C in assay [1]; -5.89 °C in assay [2]; -3.07 °C in assay [3]; 1.03 °C in assay [4]; -2.94 °C in assay [5]; -4.97 °C in assay [6]. Also, the figures for the ΔTm in assay [7] and in assay [8] were -1.84 °C and -1.37 °C, respectively.
As to `Cc1cc(-n2cccc2)c(S(C)(=O)=O)cc1C(=O)N=C(N)N`, the ΔTm was 0.53 °C in assay [1]; -2.59 °C in assay [2]; -0.16 °C in assay [3]; -0.26 °C in assay [4]; -0.28 °C in assay [5]; 0.62 °C in assay [6]. Also, the ΔTm in assay [7] was -2.33 °C; in assay [8], -0.16 °C.
With `CC1=NN(c2ccc(C(=O)O)cc2)C(=O)/C1=C/c1ccc(-c2cc(C)c(C)cc2[N+](=O)[O-])o1`, the ΔTm in assay [1] was 3.73 °C; in assay [2] it was -0.48 °C; in assay [3] it was 0.29 °C; in assay [4] it was 0.15 °C; in assay [5] it was 0.03 °C; in assay [6], 0.41 °C. Besides, the figures for the ΔTm in assay [7] and in assay [8] were -0.94 °C and -1.19 °C, respectively.
Turning to `O=c1[nH][nH]c(=O)c2cc(OCc3ccsc3)ccc12`, the ΔTm is 1.93 °C in assay [1]; -2.87 °C in assay [2]; 0.73 °C in assay [3]; -0.03 °C in assay [4]; 0.96 °C in assay [5]; 0.65 °C in assay [6]. The ΔTm in assay [7] was -1.5 °C; in assay [8] it was 0.51 °C.
As to `Cc1ccc2[nH]c(-n3nc(C)c(Cc4ccccc4)c3O)nc2c1`, the ΔTm in assay [1] was 0.97 °C; in assay [2], -3.32 °C; in assay [3], 0.2 °C; in assay [4] it was 0.73 °C; in assay [5] it was 0.42 °C; in assay [6] it was 0.56 °C. Besides, the ΔTm in assay [7] is -1.88 °C; in assay [8], -0.69 °C.
Consider `Oc1ccc(-c2c(-c3ccccc3)nn3c(C(F)(F)F)cc(C(F)(F)F)nc23)cc1`, for which the ΔTm in assay [1] is 2.06 °C; in assay [2], -1.27 °C; in assay [3] it was 0.46 °C; in assay [4] it was 0.39 °C; in assay [5], -0.06 °C; in assay [6] it was -0.2 °C. Besides, the ΔTm was -0.53 °C in assay [7] and -0.6 °C in assay [8].
As to `CC(C)c1cc(C(=O)N2CC[C@@H](NC(=O)C3CC3)C2)[nH]n1`, the ΔTm in assay [1] is 0.79 °C; in assay [2], -3.2 °C; in assay [3] it was 0.06 °C; in assay [4] it was -0.08 °C; in assay [5], -0.75 °C; in assay [6], 0.08 °C. In addition, the results for the ΔTm in assay [7] and in assay [8] were -2.47 °C and 1.07 °C, respectively.
Consider `CC(=O)N[C@@H](Cc1ccc(O)cc1)C(=O)N[C@H](C(=O)N[C@@H](C)C(=O)N[C@@H](CC(=O)O)C(=O)CCl)C(C)C`, for which the ΔTm in assay [1] is 0.08 °C; in assay [2], -2.91 °C; in assay [3], -0.27 °C; in assay [4], 0.22 °C; in assay [5] it was -1.19 °C; in assay [6], -0.01 °C. Moreover, the ΔTm in assay [7] is -1.19 °C; in assay [8] it was -1.17 °C.
In the case of `CCc1c(C)nc(-c2ccc(Cl)s2)nc1Nc1ccc(CC(=O)O)cc1`, the ΔTm in assay [1] is 0.97 °C; in assay [2] it was -2.77 °C; in assay [3], 0.44 °C; in assay [4], -0.04 °C; in assay [5], 0 °C; in assay [6], 0.51 °C. Further, the ΔTm is -0.9 °C in assay [7] and 1.46 °C in assay [8].
`CC(C)c1cc(C(=O)N2Cc3ccc(CN4CCN(C)CC4)cc3C2)c(O)cc1O`: the ΔTm in assay [1] is 1.01 °C; in assay [2] it was -1.29 °C; in assay [3] it was 0.67 °C; in assay [4], 0.22 °C; in assay [5], -0.43 °C; in assay [6] it was -0.06 °C. The ΔTm in assay [7] was -0.12 °C; in assay [8] it was -0.61 °C.
For `CC(=O)OCCN1C(=O)c2c(C)nc3ccc(S(=O)(=O)N4CCOCC4)cc3c2C1=O`, the ΔTm in assay [1] was -0.43 °C; in assay [2] it was -1.49 °C; in assay [3] it was -0.16 °C; in assay [4], 0.13 °C; in assay [5], -0.73 °C; in assay [6] it was -0.31 °C. The results for the ΔTm in assay [7] and in assay [8] were -1.13 °C and -1.22 °C, respectively.
For `O=C(O)/C(S)=C/c1ccc(I)cc1`, the ΔTm in assay [1] is 0.07 °C; in assay [2], -3.45 °C; in assay [3] it was -1.16 °C; in assay [4] it was -0.16 °C; in assay [5] it was -8.42 °C; in assay [6], -1.42 °C. The ΔTm was 0.99 °C in assay [7] and -0.27 °C in assay [8].
On to `Cn1ncnc1[C@H]1C2=c3c(cc(F)cc3=N[C@@H]1c1ccc(F)cc1)C(=O)NN2`, for which the ΔTm is 0.89 °C in assay [1]; 0.71 °C in assay [2]; 0.22 °C in assay [3]; -0.5 °C in assay [4]; 0.19 °C in assay [5]; 0.14 °C in assay [6]. Besides, the ΔTm in assay [7] is -1.59 °C; in assay [8], 0.57 °C.
On to `CNc1nccc(CN([C@H]2CC[C@H](N)CC2)S(=O)(=O)c2ccc(S(=O)(=O)N(Cc3ccc(Cl)cc3)C3CCCC3)cc2)n1`, for which the ΔTm was -0.6 °C in assay [1]; -2 °C in assay [2]; -0.02 °C in assay [3]; -0.71 °C in assay [4]; -0.62 °C in assay [5]; -3.03 °C in assay [6]. Also, the ΔTm was -2.32 °C in assay [7] and 0.19 °C in assay [8].
For the compound `COc1cc(Cl)ccc1C1=CN(c2ccc(-c3ccccc3OC)cc2)C2=NCCCN12`, the ΔTm in assay [1] is 0.67 °C; in assay [2], -3.63 °C; in assay [3], -0.6 °C; in assay [4], -0.21 °C; in assay [5], -0.51 °C; in assay [6] it was -0.14 °C. In addition, the values for the ΔTm in assay [7] and in assay [8] were -2.63 °C and -1.41 °C, respectively.
Take `CC#CCn1c(N2CCC[C@@H](N)C2)nc2c1c(=O)n(Cc1nc(C)c3ccccc3n1)c(=O)n2C`: the ΔTm in assay [1] was -0.11 °C; in assay [2], 0.18 °C; in assay [3], -0.01 °C; in assay [4] it was -0.33 °C; in assay [5], -0.82 °C; in assay [6], 0.06 °C. In addition, the ΔTm in assay [7] is -0.13 °C; in assay [8], -0.79 °C.
For `O=C(Nc1c[nH]nc1C(=O)NC1CCNCC1)c1cc(F)cc(F)c1`, the ΔTm is 0.13 °C in assay [1]; -1.86 °C in assay [2]; 1.26 °C in assay [3]; 1.02 °C in assay [4]; 13.9 °C in assay [5]; -0.13 °C in assay [6]. For the same compound, the ΔTm in assay [7] was -0.72 °C; in assay [8] it was -0.9 °C.
As to `COc1cccc(-c2nccc3c2CN(c2ccccc2)C3=O)c1`, the ΔTm in assay [1] is 0.76 °C; in assay [2], -1.35 °C; in assay [3], -1.3 °C; in assay [4], 0.41 °C; in assay [5], -2.56 °C; in assay [6], -4.49 °C. The ΔTm in assay [7] was -4.93 °C; in assay [8], -1.44 °C.
With `Cc1cnc(-c2ccccc2C(C)C)nc1NCc1ccc(-n2ccnn2)cc1`, the ΔTm was 0.32 °C in assay [1]; -1.87 °C in assay [2]; -0.07 °C in assay [3]; -7.36 °C in assay [4]; 0.1 °C in assay [5]; 0.55 °C in assay [6]. Further, the ΔTm is -2.6 °C in assay [7] and -0.58 °C in assay [8].
In the case of `CCN(CC)C(=O)/C(C#N)=C/c1cc(O)c(O)c([N+](=O)[O-])c1`, the ΔTm in assay [1] is 0.3 °C; in assay [2], 0.45 °C; in assay [3], 0.11 °C; in assay [4] it was -0.1 °C; in assay [5], -0.28 °C; in assay [6], 0.32 °C. Further, the ΔTm in assay [7] is -0.58 °C; in assay [8], 0.24 °C.
